In PubChem BioAssay:
The source made the active and inactive calls.

These molecules were tested on wheat germ agglutinin (Triticum aestivum), Alexa647-labelled (assay: Alexa647-WGA lectin binding to printed small molecules – biochemical, small-molecule microarray, 635/667 nm fluorescence, artefact control for SMM control-protein annotation, profiling panel (AID 1140;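 also: score merges 667 nm feature emission with signal to noise over triplicate slides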)). Conditions: WGA-A647 binding, 635 nm fluorescence, higher = more signal.
With `COC(=O)CC=C[C@@H](C)[C@@H](C=NOC[C@@H](O)[C@H]1O[C@@H]2OC(C)(C)O[C@@H]2[C@H]1O)NS(=O)(=O)c1ccc(C)cc1` the composite z-score was 0.0146. `O=C(NN=C1C[C@@H](O)[C@@H](O)[C@@H]2[C@@H]3C(=O)N(C4CCCCC4)C(=O)[C@@H]3CC[C@H]12)OCc1ccccc1` was tested, and the composite z-score was 0.505. With `Cc1cc2c(nc1C)CCCCN2CC(C)ON=C[C@@H](C)[C@H](OCc1ccccc1)C(C)C` (some centres undefined) the composite z-score was -0.765. Molecule `CCOC(=O)[C@H](CC(C)C)NC(=O)CCC1CC(OC(=O)NCc2cccc3ccccc23)CC2(CCCC(COC(=O)NCCC(C)C)O2)O1` (some centres undefined) has a composite z-score of 0.0877. For `CC(C)CON=C1C[C@@H](O)[C@@H](O)[C@@H]2[C@@H]3C(=O)N(C[C@@H]4CCCO4)C(=O)[C@@H]3CC[C@@H]12`, the composite z-score was 0.561. For `C=CC[C@@H]1C=C[C@H](ON=C(C)CCC(=O)OC[C@H]2O[C@H](c3ccccc3)C=C[C@@H]2Oc2ccc(OC)cc2)[C@@H](CO)O1`, the composite z-score was 0.104. `CO[C@@H]1COC(=O)CC=C[C@@H](C)[C@@H]2C=C[C@H](O)[C@@H](COC(=O)CC=C[C@H]1C)O2` showed a composite z-score of -0.448. `COC(=O)[C@H](C)NC(=O)CCC1CC(OC(=O)NCc2cccc3ccccc23)CC2(CCCC(COC(=O)NCC(c3ccccc3)c3ccccc3)O2)O1` (some centres undefined) gave a composite z-score of 0.661.

The molecules below were run against Luciferin 4-monooxygenase (Photinus pyralis) (UniProt P08659) (assay: inhibition of purified Photinus pyralis luciferase – biochemical, luminescence, purified enzyme, 2006 set, primary screen (AID 1141;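 also: cell-free assay with purified firefly luciferase at 100 ng per well in PBS; test concentration not given here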)). Conditions: purified firefly luciferase, SteadyGlo luminescence, 30 min; higher = more signal, called active from +8 up or from −8 down.
Luciferin 4-monooxygenase (Photinus pyralis), sequence (P08659 whole entry, looked up): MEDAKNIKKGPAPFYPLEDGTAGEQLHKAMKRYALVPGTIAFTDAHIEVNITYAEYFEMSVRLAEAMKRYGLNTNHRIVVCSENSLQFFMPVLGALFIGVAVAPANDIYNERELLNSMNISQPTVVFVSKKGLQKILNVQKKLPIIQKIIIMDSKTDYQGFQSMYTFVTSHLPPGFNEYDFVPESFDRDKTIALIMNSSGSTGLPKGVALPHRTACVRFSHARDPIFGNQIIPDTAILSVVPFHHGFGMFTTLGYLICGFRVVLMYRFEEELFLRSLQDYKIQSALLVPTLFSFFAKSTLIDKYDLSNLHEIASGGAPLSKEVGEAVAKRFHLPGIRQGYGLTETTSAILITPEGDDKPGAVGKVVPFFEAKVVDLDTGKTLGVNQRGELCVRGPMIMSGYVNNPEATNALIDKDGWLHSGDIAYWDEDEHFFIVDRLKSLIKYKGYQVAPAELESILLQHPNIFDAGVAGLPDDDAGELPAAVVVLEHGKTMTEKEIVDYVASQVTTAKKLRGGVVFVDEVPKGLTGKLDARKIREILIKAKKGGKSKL
`CCN1C(=O)[C@@H]2[C@H]3C(=CC[C@@H]2C1=O)C1(OCCCO1)[C@H]1O[C@H]1[C@H]3O` was tested, and the z-score was -26.1 (active). In the case of `CCOC(=O)[C@H](Cc1ccccc1)NC(=O)CCC1CC(OC(=O)NCCc2ccc(F)cc2)CC2(CCCC(COC(=O)NCCc3ccccc3OC)O2)O1` (some centres undefined), the z-score is reported as 0.451 (inactive). In the case of `CCOC(=O)NN=C1C[C@@H](O)[C@@H](O)[C@@H]2[C@@H]3C(=O)N(c4cccc(Oc5ccccc5)c4)C(=O)[C@@H]3CC[C@H]12`, the z-score is reported as -0.219 (inactive). With `CCCCC#C[C@@H]1C=C[C@H](Oc2ccc(C(=O)OC)cc2)[C@@H](COC(=O)OCC)O1` the z-score was -3.64 (inactive). `CCCNC(=O)OC[C@H]1O[C@H](CCON=C(C)CCN2CCc3nc(CC)c(CC)cc3C2)C=C[C@@H]1Oc1ccc(OC)cc1` was tested, and the z-score was -0.512 (inactive). For `CCC1=NOC(CCC2CC(OC(=O)NCc3cccc4c3OCO4)CC3(CCCC(COC(=O)NCCc4ccccc4OC)O3)O2)C1` (centres undefined), the z-score was 0.412 (inactive). `CO[C@@H]1COC(=O)CC=C[C@H](C)[C@H](OC)COC(=O)[C@H](C)NC(=O)CC=C[C@H]1C` was tested, and the z-score was -0.304 (inactive). In the case of `C#CCCCON=C1C[C@@H](O)[C@@H](O)[C@@H]2[C@@H]3C(=O)N(C(C)(C)C)C(=O)[C@@H]3CC[C@H]12`, the z-score is reported as 0.541 (inactive). With `CCOC(=O)[C@H](Cc1ccccc1)NC(=O)CCC1CC(OC(=O)NCc2ccc3c(c2)OCO3)CC2(CCCC(COC(=O)NCCC(C)C)O2)O1` (some centres undefined) the z-score was 0.906 (inactive). `COC(=O)CC=C[C@@H](C)[C@@H](C=NO[C@H](C)c1cn([C@H](CO)Cc2ccccc2)nn1)NS(=O)(=O)c1ccc(C)cc1` was tested, and the z-score was -0.965 (inactive). `CCN1C(=O)[C@H]2[C@H]3[C@H](O)[C@H](O)CC(=O)[C@@H]3CC[C@H]2C1=O` was tested, and the z-score was -0.497 (inactive). In the case of `CCO[C@H](c1cc(OC)cc([N+](=O)[O-])c1OC)[C@H](C)C=CCC(=O)OC`, the z-score is reported as -0.734 (inactive). For `COC(=O)[C@H](C)NC(=O)CCC1CC(OC(=O)NCCc2ccc(F)cc2)CC2(CCCC(COC(=O)NCc3cccc(C(F)(F)F)c3)O2)O1` (some centres undefined), the z-score was 0.0641 (inactive). With `CCOC(=O)[C@H](CC(C)C)NC(=O)CCC1CC(OC(=O)NCc2ccc3c(c2)OCO3)CC2(CCCC(COC(=O)NCc3cccc(C(F)(F)F)c3)O2)O1` (some centres undefined) the z-score was 0.679 (inactive). With `COC(=O)[C@H](C)NC(=O)CCC1CC(OC(=O)NCc2ccc3c(c2)OCO3)CC2(CCCC(COC(=O)NCc3cccc(C(F)(F)F)c3)O2)O1` (some centres undefined) the z-score was 0.969 (inactive). With `C[C@@H](c1ccccc1)N1C(=O)[C@H]2[C@H]3[C@H](O)[C@H](O)CC(=NO[C@@H]4O[C@H](CO)[C@@H](O)[C@H](O)[C@H]4O)[C@H]3CC[C@H]2C1=O` the z-score was 0.491 (inactive). In the case of `CCc1cc2c(nc1CC)CCN(CCC(C)=NO[C@H](C)c1cn([C@H](CO)Cc3ccccc3)nn1)C2`, the z-score is reported as -0.378 (inactive). For `O=C1C[C@@H](O)[C@@H](O)[C@@H]2[C@@H]3C(=O)N(Cc4ccccc4)C(=O)[C@@H]3CC[C@@H]12`, the z-score was -0.0665 (inactive). `COc1ccc(O[C@H]2C=C[C@@H](c3ccccc3)O[C@@H]2CON=CC[C@@H]2C=C[C@H](OC(C)=O)[C@@H](COC(C)=O)O2)cc1` was tested, and the z-score was -0.354 (inactive). In the case of `Cc1ccc(S(=O)(=O)n2c3ccccc3c3nnc(C(=O)c4ccccc4)nc32)cc1`, the z-score is reported as -4.76 (inactive). In the case of `CCCNC(=O)OC[C@H]1O[C@H](CCON=C(C)CCC(=O)OC[C@H]2O[C@H](c3ccccc3)C=C[C@@H]2Oc2ccc(OC)cc2)C=C[C@@H]1Oc1ccc(OC)cc1`, the z-score is reported as 1 (inactive). `COC(=O)CC=C[C@@H](C)[C@H](OCc1cccc(-c2ccccc2)c1)C1CCCCC1` was tested, and the z-score was -0.0245 (inactive). With `O=C(NN=C1C[C@@H](O)[C@@H](O)[C@@H]2[C@@H]3C(=O)N(Cc4ccccc4)C(=O)[C@@H]3CC[C@@H]12)OCc1ccccc1` the z-score was 0.472 (inactive). In the case of `COc1ccc(COC(=O)NN=C2C[C@@H](O)[C@@H](O)[C@@H]3[C@@H]4C(=O)N(Cc5ccccc5)C(=O)[C@@H]4CC[C@H]23)cc1`, the z-score is reported as 0.893 (inactive). For `COc1ccc(O[C@H]2C=C[C@@H](c3ccccc3)O[C@@H]2CON=C(C)CCC(=O)OC[C@H]2O[C@H](c3ccccc3)C=C[C@@H]2Oc2ccc(OC)cc2)cc1`, the z-score was 1.27 (inactive). For `CCCNC(=O)OC[C@H]1O[C@H](CCON=Cc2ccc(C(=O)N3[C@H](c4ccc(C)cc4)[C@@H](C)CC[C@H]3C(=O)OC)cc2)C=C[C@@H]1Oc1ccc(OC)cc1`, the z-score was 0.407 (inactive). `CCOC(=O)CCN1C(=O)[C@H]2[C@H]3[C@H](O)[C@H](O)CC(=NNC(=O)OCc4ccccc4)[C@@H]3CC[C@H]2C1=O` was tested, and the z-score was 0.195 (inactive). `C[C@@H](c1ccccc1)N1C(=O)[C@H]2[C@H]3[C@H](O)[C@H](O)CC(=NOCc4ccccc4)[C@H]3CC[C@H]2C1=O` was tested, and the z-score was 0.0057 (inactive). For `COC(=O)CC=C[C@@H](C)[C@@H](C=NOC[C@@H](O)[C@H]1O[C@@H]2OC(C)(C)O[C@@H]2[C@H]1O)NS(=O)(=O)c1ccc(C)cc1`, the z-score was 0.543 (inactive). `O=C(NN=C1C[C@@H](O)[C@@H](O)[C@@H]2[C@@H]3C(=O)N(C4CCCCC4)C(=O)[C@@H]3CC[C@H]12)OCc1ccccc1` was tested, and the z-score was -0.0704 (inactive). In the case of `Cc1cc2c(nc1C)CCCCN2CC(C)ON=C[C@@H](C)[C@H](OCc1ccccc1)C(C)C` (some centres undefined), the z-score is reported as -0.29 (inactive). `CCOC(=O)[C@H](CC(C)C)NC(=O)CCC1CC(OC(=O)NCc2cccc3ccccc23)CC2(CCCC(COC(=O)NCCC(C)C)O2)O1` (some centres undefined) was tested, and the z-score was -0.0038 (inactive). For `CC(C)CON=C1C[C@@H](O)[C@@H](O)[C@@H]2[C@@H]3C(=O)N(C[C@@H]4CCCO4)C(=O)[C@@H]3CC[C@@H]12`, the z-score was 0.141 (inactive). For `C=CC[C@@H]1C=C[C@H](ON=C(C)CCC(=O)OC[C@H]2O[C@H](c3ccccc3)C=C[C@@H]2Oc2ccc(OC)cc2)[C@@H](CO)O1`, the z-score was -0.506 (inactive). With `CO[C@@H]1COC(=O)CC=C[C@@H](C)[C@@H]2C=C[C@H](O)[C@@H](COC(=O)CC=C[C@H]1C)O2` the z-score was -1.35 (inactive). With `COC(=O)[C@H](C)NC(=O)CCC1CC(OC(=O)NCc2cccc3ccccc23)CC2(CCCC(COC(=O)NCC(c3ccccc3)c3ccccc3)O2)O1` (some centres undefined) the z-score was 1.22 (inactive).
